# TRHR PAM = TRH receptor (human) allosteric enhancement. AID 493056. TRHR cells, fluo-8 calcium fluorescence, EC20 TRH enhancement. enhancement, % at 2 µM. hit rate 0.66% among 360,000; in the data active = enhancement above about 30%; note: 0% is about no effect
#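 TRHR-expressing cells loaded with fluo-8 calcium dye were read kinetically (ex 480/em 530) during compound addition, then stimulated with an EC20 of TRH (10 nM final). Enhancement of the Gq-mediated intracellular calcium response was scored.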
# D1 ag = human D1 receptor agonism; HEK293 T-REx D1 cells, calcium flux, agonist mode; P21728; AID 504660; activation, % at 2 µM; hit rate 1% among 360,000; note: 0% is about no effect
# Target sequence (P21728 whole entry, looked up): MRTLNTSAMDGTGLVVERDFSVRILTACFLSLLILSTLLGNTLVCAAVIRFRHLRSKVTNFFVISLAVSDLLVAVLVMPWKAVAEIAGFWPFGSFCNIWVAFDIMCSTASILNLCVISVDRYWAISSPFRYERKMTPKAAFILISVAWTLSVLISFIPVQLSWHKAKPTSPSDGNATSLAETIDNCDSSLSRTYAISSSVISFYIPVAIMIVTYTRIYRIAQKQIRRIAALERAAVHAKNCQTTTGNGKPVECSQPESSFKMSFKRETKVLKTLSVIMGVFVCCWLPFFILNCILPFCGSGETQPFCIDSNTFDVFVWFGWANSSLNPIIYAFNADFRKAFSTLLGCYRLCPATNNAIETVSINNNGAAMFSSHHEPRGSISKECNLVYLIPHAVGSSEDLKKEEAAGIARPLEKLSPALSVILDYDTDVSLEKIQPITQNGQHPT
#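 Inducible HEK293 T-REx D1 cells, force-coupled to calcium signalling, were plated at 4000 cells/well with tetracycline and held overnight at 30 C. After no-wash calcium dye loading, compound-evoked calcium rise over 180 s flagged agonists.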
# TRHR ag = activates the human TRH receptor. P34981. TRHR cells, calcium flux fluo-8, FDSS agonist mode. activation, % at 2 µM. hit rate 0.18% among 360,000. AID 493084; note: 0% is about no effect
#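 TRHR-expressing cells loaded with fluo-8 calcium dye; 23 nL library compound pin-transferred, kinetic FDSS fluorescence (Ex 480/Em 530) recorded about 180 s for agonist-induced calcium release, before a 10 nM TRH EC20 addition for potentiator mode.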
# D1 antag = antagonists of human D1 dopamine receptor | P21728 | activity change, negative = inhibition, % at 10 µM | hit rate 3.2% among 360,000 | HEK293 TREx D1 cells, calcium flux, dopamine EC80; hits give low values; in the data active = activity change below about -30%; note: % is set by controls: 0 for no effect and ±100 for the full control effect
#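 Inducible Hek293 Trex D1 cells (tetracycline, overnight, 30 C). Calcium dye 30–90 min RT. Antagonist mode: EC80 dopamine added after 180 s compound read.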
# D1 potentiator = human D1 dopamine receptor positive modulation; HEK293 TREx D1 cells, calcium flux, dopamine EC20 potentiation; potentiation, % at 10 µM; hit rate 0.036% among 360,000; in the data active = potentiation above about 30%; note: 0% is about no effect
# Numbers without * were called inactive; . = not tested or not shown; ! = not active in a repeat. This is a sample that favours compounds with a hit; in the whole collection about 4.7% have one here. Cut-off read from the data, not from the text of the source, unless noted: active = activation above about 30%; inactive = the rest.
SMILES,TRHR PAM,D1 ag,TRHR ag,D1 antag,D1 potentiator
COc1ccc(C(C)(C)C)cc1NC(=O)COC(=O)c1ncc(Cl)c(Cl)c1Cl,-2,23,1,4,13
CCOc1ccc(NC(=O)Cc2ccc(NC(=O)N3CCCCc4ccccc43)cc2)cc1,2,1,0,-14,-4
Cc1nc2ccc(S(=O)(=O)N(C)CC(=O)Nc3ccc(Br)c(C)c3)cc2s1,3,9,-1,-40*,1
CN(CC(=O)Nc1ccc(F)cc1)C(=O)Cn1c(=O)oc2ccccc21,7,3,1,2,0
O=C(Nc1ccc2oc(-c3cccc4c(Br)cccc34)nc2c1)c1ccc(F)cc1,-7,-1,-1,-4,1
COc1ccc(-c2nc(NC(=O)Cn3ccc(C(F)(F)F)n3)sc2C)cc1,-2,2,1,-40*,4
O=C(Cc1csc2ccccc12)NCc1cccc(Br)c1,-8,12,1,-2,-4
Fc1ccccc1Nc1n[nH]c(=S)s1,0,3,0,-13,2
Nc1nc(CN2CCN(c3ccccc3F)CC2)nc(Nc2ccccc2)n1,0,1,0,-3,1
COc1ccccc1NC(=O)CCS(=O)(=O)c1cc2c3c(c1)CCN3C(=O)CC2,2,1,0,-22,3
CCOc1ccc(C(C)NC(=S)NCc2ccc(Cl)cc2)cc1 (stereo not drawn),-3,35*,7,.,-5
CCC(Sc1nc2ncccc2[nH]1)C(=O)NC1CCC(C)CC1 (stereo not drawn),11,0,1,7,-3
Cc1cc(/C=c2\sc3nc4ccccc4n3c2=O)c(C)n1-c1ccc(C(=O)O)cc1,-3,2,1,-7,-1
Cc1ccccc1CNC(=O)c1ccc(NC(=O)c2nsc3ccccc23)cc1,-2,1,0,-6,1
Cc1cccc(CNC(=O)Cn2c(-c3cccs3)cc3ccccc32)c1,0,-1,-1,6,1
Cc1ccccc1-n1nc(CO)c(C(=O)NCc2cccs2)n1,-3,0,-2,-11,2
CCc1ccccc1-n1c2c(cc(-c3nc(-c4ccc(Cl)cc4)cs3)c1=O)C(=O)CC(C)(C)C2,-9,1,1,0,1
Cc1cccc(NC(=O)CSc2nc(-c3cccs3)nc3cc(=O)[nH]n23)c1,-4,2,0,-4,2
Cc1ccc(-n2nc3c(c2NC(=O)c2ccc4c(c2)OCO4)CS(=O)(=O)C3)cc1,3,1,0,-7,-5
COC(=O)CC(NS(=O)(=O)c1cccs1)c1ccc2c(c1)OCO2 (stereo not drawn),-2,0,1,-56*,4
COc1cccc(NC(=O)C2CC2)c1,6,7,0,12,-6
Clc1ccc(OCCCN2CCCCC2)c(Br)c1,2,14,1,-62*,-18
FC(F)(F)c1cccc(Cn2nnnc2-c2ccc(Cl)cc2)c1,3,21,0,-39*,-15
C[n+]1ccc(/C=C/c2c[nH]c3ccc(F)cc23)cc1,9,56*,-1,-4,-6
O=C(O)C1CCN(c2ccc(S(=O)(=O)N3CCOCC3)cc2[N+](=O)[O-])CC1,-5,4,0,-24,-4
SMILES,TRHR PAM,D1 ag,TRHR ag,D1 antag,D1 potentiator
COc1ccc(-c2csc(NC(=O)c3cccc(S(=O)(=O)N4CCN(C)CC4)c3)n2)cc1,4,19,0,-48*,-9
CCOc1ccc(NS(=O)(=O)c2ccc3[nH]c4c(c3c2)CCCC4)cc1,6,0,0,-52*,1
Cc1cc2c(c(=O)o1)C(Cc1ccccc1)C(C#N)=C(N)O2 (stereo not drawn),3,1,0,-56*,-6
Cc1ccccc1CNCCCSc1nnnn1-c1ccccc1,-2,36*,0,4,-1
CC1C/C(=N/O)C(C)CN1 (stereo not drawn),34*,2,1,11,3
O=[N+]([O-])c1ccc(Cl)c(-c2ccc(/C=N/n3cnnc3)o2)c1,-4,0,-1,-42*,-1

# Source: PubChem BioAssay
